Screening results from PubChem.
In the library only some 2% were active in any assay of this set; here they are far more common.
LGR2 antag = blocks bursicon-induced cAMP signaling via Drosophila LGR2; hit rate 0.35% among 380,000; AID 720647; inhibition, % at 9.99 µM; HEK293 LGR2, CRE-luciferase, bursicon-stimulated, 4 h;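 active means drop in luminescence signal, shown as inhibition above about 50% in the replicate tests, limit read from the data, passing the limit was not always enough; inconclusive means probably only some replicates passing the limit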;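 further: agonist challenge used bursicon conditioned medium at about half maximal strength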
CF NFkB block = blocks PAF-induced NF-kB reporter in cystic fibrosis cells | KKLEB NF-kB-GFP reporter, GFP fluorescence overnight | inhibition, % at 5 µM | hit rate 0.86% among 360,000 | AID 588850;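 active means at least 50% inhibition at 5 µM, scaled per plate between neutral and stimulator controls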;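 further: PAF is a Pseudomonas aeruginosa culture filtrate used as stimulus; plate controls were PAF-stimulated DMSO wells for no effect and unstimulated DMSO wells for full effect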
EWS-Fli block = EWS/Fli transcriptional activity inhibition. A673 NR0B1-luciferase reporter, viability-normalised. inhibition, % at 12.6 µM. hit rate 0.67% among 350,000. AID 651661;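 active means mean inhibition of at least 50% after viability correction, with every replicate also passing that limit; inconclusive means mean reaches 50% but only one of two replicates passes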;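 further: firefly luciferase signal divided by Alamar Blue viability fluorescence both relative to DMSO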
Shn3 inh set2 = inhibitors of Schnurri-3 3'UTR reporter in osteoblasts | AID 588674 | inhibition, % at 12.5 µM | hit rate 0.52% among 360,000 | Clone20 osteoblast Shn3 3'UTR firefly luciferase, 24 h;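 active means mean inhibition of at least 75% with every replicate also reaching 75%; inconclusive means mean inhibition at least 75% but some replicate below; inactive means mean inhibition below 75%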;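 further: 0% = median of neutral control wells and 100% = pilot-screen positive control compound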
KKLEB tox = counter-screen for CF NF-kB inhibitors: cytotoxicity; KKLEB CF airway cells viability, ATPlite luminescence, overnight; hits give low values; cells stimulated with P. aeruginosa culture filtrate; activity change (cytotoxicity), % at 5 µM; hit rate 0.36% among 360,000; AID 602141;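 active means corrected activity change at or below -50% at 5 µM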
PAX8 inh HTS = PAX8 transcriptional activity inhibition; RMG-I TPO-luciferase reporter, SteadyGlo, 24 h; inhibition, % at 12.6 µM; hit rate 1.2% among 360,000; AID 652154;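 active means mean replicate inhibition at least 60% with every replicate also reaching 60%; inconclusive means only one of the two criteria is met; inactive means mean below 60% and not all replicates reaching 60%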;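 further: luciferase light reporting Pax8 driven TPO promoter activity; plate controls were median of neutral control wells for no effect and mitoxantrone controls for full effect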
Numbers without * were called inactive; ? = inconclusive; nt = no result given.

SMILES	LGR2 antag	CF NFkB block	EWS-Fli block	Shn3 inh set2	KKLEB tox	PAX8 inh HTS
CCOC(=O)c1c(C(F)(F)F)cc(-c2ccc(F)cc2)nc1C	9.4	-10.4	nt	4.0	0.3	-0.5
CCOCCC(=O)Nc1ccc2c(c1)c(=O)n(C)n2C/C=C/c1ccccc1	6.6	2.5	59.5*	26.2	-10.6	20.1
C[C@@H]1CCCCO[C@H](CN(C)Cc2ccc(Cl)c(Cl)c2)[C@@H](C)CN([C@@H](C)CO)C(=O)c2cc(NC(=O)Nc3ccc(C(F)(F)F)cc3)ccc2O1	28.6	nt	-0.1	nt	nt	94.7*
CCCNC(=O)N1[C@H](C#N)[C@H](c2ccccc2-c2ccc(F)cc2)[C@@H]1CO	-3.6	nt	7.2	nt	nt	0.8
C(=C\c1ccccn1)/c1ccncc1	-1.8	-6.6	-33.6	-13.4	-12.1	-11.3
Cc1cc(C(=O)COC(=O)c2cccn2C)c(C)n1Cc1ccco1	52.9*	16.5	28.9	-8.5	-23.3	17.9
COCCN1Cc2cccc(C(=O)Nc3ccc(-c4nc5ccccc5[nH]4)cc3)c2C1=O	8.9	15.8	nt	19.9	-37.4	-15.6
NC(=O)c1oc2ccccc2c1NC(=O)c1ccc([N+](=O)[O-])o1	-13.5	62.3*	49.1	57.9	-24.1	74.2*
COc1ccc2c(c1)C(NC(=O)C(F)(F)F)CC2=O (stereo unspecified)	nt	5.3	nt	5.3	-0.4	-3.5
CCCC1CCC(C(=O)n2nc(N)c3cc4ccc(OC)cc4nc32)CC1 (stereo unspecified)	11.7	35.9	0.3	-1.6	3.0	-5.9
COC(=O)/C(=C1/Oc2cc(C)oc(=O)c2S1)C(F)(F)F	41.7	74.8*	54.4*	96.7*	-33.8	nt
C[C@H](CO)N1C[C@H](C)[C@@H](CN(C)CC2CC2)Oc2c(NS(=O)(=O)c3ccc(Cl)cc3)cccc2C1=O	-1.4	nt	-1.7	nt	nt	-22.4
COc1ccc(CN(C)C[C@@H]2OCCCC[C@H](C)Oc3ccc(NC(=O)Nc4ccc(C(F)(F)F)cc4)cc3C(=O)N([C@@H](C)CO)C[C@H]2C)cc1	nt	nt	72.2*	nt	nt	87.5*
CCOc1ccc(-n2c(-c3ccc(OC)cc3)c[n+]3c2CCCCC3)cc1	14.2	5.0	36.0	85.4*	-6.5	99.4*
C[C@@H]1CN([C@H](C)CO)C(=O)c2cc(NS(=O)(=O)c3ccc(Cl)cc3)ccc2O[C@@H](C)CCCCO[C@H]1CN(C)Cc1ccc(C(F)(F)F)cc1	12.6	nt	61.9*	nt	nt	99.3*
CCCNC(=O)N1[C@@H](C#N)[C@H](c2ccc(C3=CCCCC3)cc2)[C@@H]1CO	-4.8	nt	15.2	nt	nt	3.3
COc1ccc(CN(C)C[C@H]2OCCCC[C@@H](C)Oc3ccc(NS(=O)(=O)c4ccc(Cl)cc4)cc3C(=O)N([C@H](C)CO)C[C@H]2C)cc1	-1.0	nt	7.6	nt	nt	10.9
Nc1ccc2c(c1)C(=O)C(=O)c1ccccc1-2	nt	79.8*	nt	96.8*	-96.4*	nt
Cc1ccc(NC2=C(Cl)C(=O)c3ccccc3C2=O)cc1	-25.0	15.9	?	-59.3	6.1	-89.4
C[C@@H]1CN([C@@H](C)CO)C(=O)c2cccc(NS(=O)(=O)c3ccc(Cl)cc3)c2O[C@H]1CN(C)S(=O)(=O)c1ccc(Cl)cc1	9.8	nt	-5.0	nt	nt	22.1
CCCC(=O)Nc1ccc2c(c1)C(=O)N(C)C[C@H](OC)[C@@H](C)CN(C)[C@@H](C)CO2	18.3	nt	-1.5	nt	nt	nt
O=[N+]([O-])c1cc(Cl)c2cccnc2c1O	17.7	2.9	-12.0	-9.8	11.0	-22.3
COc1ccc(Sc2ccccc2CN(C)C)cc1OC	nt	-15.7	nt	10.7	9.8	nt
Clc1ccc(C[n+]2cc(-c3ccccc3)n3c2CCCCC3)c(Cl)c1	5.1	-6.2	35.6	?	-7.5	81.3*
Cn1c(=O)c2cc(NC(=O)NCc3ccc(F)cc3)ccc2n1C/C=C/c1ccccc1	-3.3	17.9	56.4*	1.4	-2.1	25.2
SMILES	LGR2 antag	CF NFkB block	EWS-Fli block	Shn3 inh set2	KKLEB tox	PAX8 inh HTS
CCC(=O)N1[C@@H]2Cn3c(ccc(-c4cccnc4)c3=O)[C@H]1[C@@H](C(=O)N1CCc3ccccc3C1)[C@@H]2CO	1.2	nt	-0.2	nt	nt	7.2
COCCNC(=O)CCSc1nc(-c2ccc(OC)cc2)cc(C(F)(F)F)n1	nt	2.6	nt	4.1	-6.4	0.5
Cc1cc(C(=O)COC(=O)c2ccncc2)c(C)n1Cc1ccco1	-27.0	22.6	-7.0	-38.0	10.3	-18.4
C[C@H](CO)N1C[C@H](C)[C@H](CN(C)S(=O)(=O)c2cccs2)Oc2c(NC(=O)Nc3ccc(F)cc3)cccc2C1=O	7.4	nt	-14.8	nt	nt	67.7*
O=C1C2C(c3ccccc3)CC=CC2[C@H](c2ccoc2)N1Cc1ccccc1 (stereo partly specified)	5.9	8.3	23.2	-3.7	16.6	-6.7
O=C(C[C@H]1CC[C@H]2[C@@H](COC[C@H](O)CN2Cc2cccc(-c3ccncc3)c2)O1)N1CCN(c2ccccc2)CC1	0.8	nt	15.9	nt	nt	23.5
C[C@@H]1CCCCO[C@H](CN(C)S(=O)(=O)c2ccc(F)cc2)[C@@H](C)CN([C@@H](C)CO)C(=O)c2cc(NS(=O)(=O)c3ccc(Cl)cc3)ccc2O1	-0.1	nt	1.8	nt	nt	?
O=C(NCCCN1CCOCC1)c1ccc(CNS(=O)(=O)c2ccc(Br)cc2)cc1	3.4	14.5	4.7	-45.3	0.7	131.7*
COCC(C)NC(=O)CCS(=O)(=O)c1nc(-c2ccc(OC)cc2)cc(C(F)(F)F)n1 (stereo unspecified)	nt	86.2*	nt	-9.0	-75.6*	nt
C[C@@H]1CN([C@@H](C)CO)C(=O)c2cccc(NS(=O)(=O)c3cccs3)c2O[C@H]1CN(C)Cc1ccc(Cl)c(Cl)c1	2.5	nt	-3.8	nt	nt	1.1
COc1ccc2c3c(n(C)c2c1)[C@@H](CO)N(C(=O)CN1CCOCC1)CC31CN(Cc2ccncc2)C1	-5.5	nt	-17.4	nt	nt	nt
CCCC#Cc1ccc([C@H]2[C@H]3CN(S(=O)(=O)Cc4ccccc4)CCCCN3[C@H]2CO)cc1	12.8	nt	-5.8	nt	nt	106.4*
O=C(/C=C/C(Cl)(Cl)Cl)Nc1ccc(Cl)cc1	-37.7	8.9	52.6*	45.2	-23.9	51.2
CS(=O)(=O)N1[C@H](CO)[C@@H](c2ccccc2-c2ccccc2F)[C@@H]1C#N	-4.0	nt	2.1	nt	nt	nt
COc1ccc2c(C)cc(SCC(=O)Nc3ccc(Cl)cn3)nc2c1	-4.6	51.6*	nt	9.0	-52.5*	nt
COc1ccc(NC(=O)Nc2cccc3c2O[C@H](CN(C)Cc2ccc(Oc4ccccc4)cc2)[C@H](C)CN([C@@H](C)CO)C3=O)cc1	nt	nt	4.0	nt	nt	1.8
Cc1ccc(S(=O)(=O)N(C)C[C@@H]2OCCCC[C@@H](C)Oc3ccc(NS(=O)(=O)c4ccc(Cl)cc4)cc3C(=O)N([C@H](C)CO)C[C@H]2C)cc1	4.0	nt	-4.1	nt	nt	77.4*
